Measurements as given in PubChem BioAssay.

Assay: small-molecule microarray binders of probe aEGFR, primary screen, biochemical, biotinylated probe, 635/667 nm fluorescence (AID 1097);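 further: probe is a biotinylated anti-EGFR antibody binding compounds printed on slides; score combines fluorescence near 667 nm and signal to noise of each spot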
Conditions: higher = more signal
Compound COC(=O)c1c(CC[C@@H](CO)NC(=O)NCCc2c[nH]c3ccccc23)oc(C(=O)Cc2ccccc2)c1C(=O)OC has a composite z-score of -0.126.
With CC(C)[Si](C#CCCCC#N)(Oc1ccccc1Br)C(C)C the composite z-score was -0.0389.
COc1cc(CO)cc(I)c1O[C@H]1C=C(C(=O)NCCO)C[C@@H](N(C(=O)c2cc3ccccc3oc2=O)C2CCCCCC2)[C@@H]1O gave a composite z-score of -0.207.
For C=CCC(OC(C)=O)[C@@H]1[C@@H](N(Cc2ccc(-c3cccc(C(F)(F)F)c3)o2)C(=O)c2cccc3ccccc23)c2cc(OCCCO)ccc2N1C(=O)Cc1ccc2ccccc2c1 (stereo partly specified), the composite z-score was -0.146.
CC(c1ccccc1)C(O)C1C=CC2C(=O)N(C)C(=O)C2N1NC(=O)OC(C)(C)C (stereo unspecified) showed a composite z-score of -0.0859.
COc1ccc(CCNC(=O)[C@@]2(C)c3ccccc3C(=O)N(c3ccc(C)cn3)[C@H]2c2ccc(CO)cc2)cc1 gave a composite z-score of -0.247.
With C#CCNCc1ccccc1 the composite z-score was -0.0435.
For CC[C@@H]1C=C(C(=O)O)[C@H](c2ccc(C)cc2)N1S(=O)(=O)c1ccc(C)cc1, the composite z-score was -0.0557.
Compound COCCCNC(=O)[C@@H]1c2ccccc2C(=O)N(Cc2ccccc2OC)[C@H]1c1ccc(CO)cc1 has a composite z-score of -0.115.
C=CCOC(=O)[C@H]1[C@@H]2C(=O)O[C@@H](c3ccccc3)[C@@H](c3ccccc3)N2[C@@H](c2ccc(OCCOC(=O)[C@@H]3C[C@@H]4C(=O)N5CCC[C@H]5C(=O)N4[C@@H]3c3cccc(OCCO)c3)cc2)[C@]12C(=O)Nc1ccc(I)cc12 gave a composite z-score of 0.0032.
In the case of CC(=O)NCCCC[C@@H]1NC(=O)[C@H]2C[C@@H](C(=O)O)[C@@H](c3ccc(O)cc3)N2C1=O, the composite z-score is reported as 0.138.
